Experimental data as given in PubChem BioAssay AID1159580 (chemical genetic matrix, 2015).
The whole screen tested about 5,500 compounds, of which about 2,000 (36%) were called active. Another 18% or so got no clear call; they are omitted. No stated cut-off is given here; in the data, active means normalized growth mostly below about 0.91 (no sharp cut-off); inconclusive means no clear call, values can overlap the other calls; inactive means mostly above about 0.92. The list shows a part of the results.

Test: chemical genetic growth profiling, strain panel (AID 1159580);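 further: tested at 20 µM; growth read once vehicle control cultures reached saturation at 30 °C; 1 = growth at the plate median or of vehicle wells; lower values mean less growth of the strain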
Conditions: S. cerevisiae deletion strains, growth OD

Measured: normalized growth

CNS(=O)(=O)Cc1ccc2[nH]cc(CCN(C)C)c2c1
inactive: locus YAL021C, strain ccr4, active compounds read low 0.999 | locus YAL026C, strain drs2, active compounds read low 1.02 | locus YAL030W, strain snc1, active compounds read low 1.02 | locus YBL061C, strain skt5, active compounds read low 1.03 | locus YBR009C, strain hhf1, active compounds read low 1.03 | locus YBR023C, strain chs3, active compounds read low 1.03 | locus YBR171W, strain sec66, active compounds read low 1.04 | locus YBR231C, strain swc5, active compounds read low 1.03 | locus YBR279W, strain paf1, active compounds read low 1.02 | locus YCL011C, strain gbp2, active compounds read low 1.02 | locus YCL016C, strain dcc1, active compounds read low 1.02 | locus YCL069W, strain vba3, active compounds read low 1.03 | locus YCR088W, strain abp1, active compounds read low 1.03 | locus YDL005C, strain med2, active compounds read low 1.04 | locus YDL040C, strain nat1, active compounds read low 1.02 | locus YDR001C, strain nth1, active compounds read low 1.04 | locus YDR069C, strain doa4, active compounds read low 1.02 | locus YDR137W, strain rgp1, active compounds read low 1.04 | locus YDR159W, strain sac3, active compounds read low 1.03 | locus YDR195W, strain ref2 1 | locus YDR297W, strain sur2, active compounds read low 1.02 | locus YDR334W, strain swr1, active compounds read low 1.02 | locus YDR335W, strain msn5, active compounds read low 1.02 | locus YDR392W, strain spt3, active compounds read low 1.01 | locus YEL003W, strain gim4, active compounds read low 1.02 | locus YEL037C, strain rad23, active compounds read low 1.03 | locus YEL061C, strain CIN8 (second series), active compounds read low 1.03 | locus YER015W, strain faa2, active compounds read low 1.02 | locus YER016W, strain bim1, active compounds read low 1.02 | locus YER111C, strain swi4, active compounds read low 1.02 | locus YER155C, strain BEM2 (second series), active compounds read low 1 | locus YFR010W, strain ubp6, active compounds read low 1.03 | locus YGL167C, strain pmr1, active compounds read low 1.03 | locus YGL173C, strain kem1, active compounds read low 1.05 | locus YGL227W, strain vid30, active compounds read low 1.03 | locus YGL240W, strain doc1, active compounds read low 1.02 | locus YGL253W, strain hxk2, active compounds read low 1.02 | locus YHR013C, strain ard1, active compounds read low 1.07 | locus YHR027C, strain rpn1, active compounds read low 1.04 | locus YHR030C, strain SLT2, active compounds read low 1.07 | locus YHR079C, strain IRE1, active compounds read low 1.05 | locus YHR142W, strain chs7, active compounds read low 1.04 | locus YJL092W, strain hpr5, active compounds read low 1.03 | locus YJL095W, strain BCK1 (second series), active compounds read low 1.02 | locus YJL095W, strain BCK1, active compounds read low 1.01 | locus YJL115W, strain asf1, active compounds read low 1.03 | locus YJL129C, strain trk1, active compounds read low 1.07 | locus YJL154C, strain vps35, active compounds read low 1.03 | locus YJL164C, strain tpk1, active compounds read low 1.02 | locus YJL166W, strain qcr8, active compounds read low 1.02 | locus YJL187C, strain SWE1, active compounds read low 1.03 | locus YJR066W, strain TOR1, active compounds read low 0.977 | locus YKL160W, strain elf1, active compounds read low 1.02 | locus YKR026C, strain gcn3, active compounds read low 1.03 | locus YKR091W, strain srl3, active compounds read low 1.01 | locus YLL001W, strain dnm1, active compounds read low 1.02 | locus YLL026W, active compounds read low 1.01 | locus YLL041C, strain sdh2, active compounds read low 1.02 | locus YLR027C, strain aat2, active compounds read low 1.01 | locus YLR113W, strain HOG1, active compounds read low 0.935 | locus YLR221C, strain rsa3, active compounds read low 1.02 | locus YLR258W, strain gsy2, active compounds read low 1.03 | locus YLR262C, strain YPT6 (second series), active compounds read low 1.04 | locus YLR320W, strain mms22, active compounds read low 1.04 | locus YLR342W, strain FKS1, active compounds read low 1.02 | locus YLR357W, strain rsc2, active compounds read low 1.02 | locus YLR370C, strain arc18, active compounds read low 1.01 | locus YLR384C, strain iki3, active compounds read low 1.03 | locus YML120C, strain ndi1, active compounds read low 1.02 | locus YMR058W, strain fet3, active compounds read low 1.04 | locus YMR125W, strain sto1, active compounds read low 1.02 | locus YMR129W, active compounds read low 1.01 | locus YMR205C, strain PFK2, active compounds read low 1.05 | locus YMR231W, strain pep5, active compounds read low 1.03 | locus YNL071W, strain lat1, active compounds read low 1.03 | locus YNL183C, strain NPR1, active compounds read low 0.97 | locus YNL209W, strain ssb2, active compounds read low 1.02 | locus YNL248C, strain rpa49, active compounds read low 1.06 | locus YNL322C, strain KRE1 (second series), active compounds read low 1.02 | locus YNR049C, strain mso1, active compounds read low 1.02 | locus YOR001W, strain rrp6, active compounds read low 1.03 | locus YOR070C, strain gyp1, active compounds read low 1.03 | locus YOR080W, strain dia2, active compounds read low 1.03 | locus YOR083W, strain WHI5, active compounds read low 1.01 | locus YOR106W, strain vam3, active compounds read low 1.05 | locus YOR231W, strain MKK1, active compounds read low 1.03 | locus YOR265W, strain rbl2, active compounds read low 1.01 | locus YOR270C, strain vph1, active compounds read low 1.1 | locus YOR290C, strain snf2, active compounds read low 1.02 | locus YPL051W, strain arl3, active compounds read low 1.02 | locus YPL078C, strain atp4, active compounds read low 1.02 | locus YPL106C, strain sse1, active compounds read low 1.03 | locus YPL240C, strain hsp82, active compounds read low 1.02 | locus YPL256C, strain CLN2, active compounds read low 1.06
